Source: PubChem BioAssay (National Center for Advancing Translational Sciences (NCATS))
POLI inh: DNA polymerase iota (human) inhibition | Q9UNA4 | Pol iota fluorescent replication assay, 10 min | Potency, µM (series often up to 115 µM), actives largely listed as inhibitors | 390,000 tested, 1% active | AID 588590
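Pol iota at 10 nM preincubated 15 min with compounds at room temperature; reaction started with fluorescent substrate, 50 nM final. Fluorescence read kinetically at 0 and 10 min; buffer-only wells as negative control.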
FEN1 inh: human FEN1 inhibition; Potency, µM (doses to about 114 µM), actives largely listed as inhibitors; Recombinant FEN1 flap cleavage, fluorescence, 15 min; P39748; 390,000 tested, 0.35% active; AID 588795; further: nearly all actives have a fitted effect of over 65% in size
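Enzyme 10 nM, 15 min RT preincubation with compound; start with substrate 50 nM final; reads at 0 and 15 min; qHTS titration, four-parameter Hill fit.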
POLK inh: DNA polymerase kappa (human) inhibition; Q9UBT6; purified Pol kappa, fluorescent DNA synthesis assay, 10 min; Potency, µM (highest dose often 107 µM), usual class: inhibitors; 400,000 tested, 0.53% active; AID 588579
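Enzyme at 10 nM met test compounds for 15 min at room temperature. Substrate addition (50 nM final) began the reaction, which was monitored by fluorescence at 0 and 10 min.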
POLB inh: blocks human DNA polymerase beta activity. P06746. Pol beta primer extension/strand displacement, fluorescence kinetic. Potency, µM (series often up to 114 µM), hits mostly inhibitors. 340,000 tested, 1.3% active
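Human Pol beta at 10 nM; strand-displacement substrate 50 nM final. Compound exposure 15 min at room temperature before start, reaction 10 min at room temperature.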
POLH inh: inhibitors of human DNA polymerase eta. Potency, µM (series often up to 114 µM), actives largely listed as inhibitors. AID 588591. Q9Y253. 390,000 tested, 1.2% active. recombinant Pol eta, fluorescent DNA replication assay
Target sequence (Q9Y253 whole entry, looked up): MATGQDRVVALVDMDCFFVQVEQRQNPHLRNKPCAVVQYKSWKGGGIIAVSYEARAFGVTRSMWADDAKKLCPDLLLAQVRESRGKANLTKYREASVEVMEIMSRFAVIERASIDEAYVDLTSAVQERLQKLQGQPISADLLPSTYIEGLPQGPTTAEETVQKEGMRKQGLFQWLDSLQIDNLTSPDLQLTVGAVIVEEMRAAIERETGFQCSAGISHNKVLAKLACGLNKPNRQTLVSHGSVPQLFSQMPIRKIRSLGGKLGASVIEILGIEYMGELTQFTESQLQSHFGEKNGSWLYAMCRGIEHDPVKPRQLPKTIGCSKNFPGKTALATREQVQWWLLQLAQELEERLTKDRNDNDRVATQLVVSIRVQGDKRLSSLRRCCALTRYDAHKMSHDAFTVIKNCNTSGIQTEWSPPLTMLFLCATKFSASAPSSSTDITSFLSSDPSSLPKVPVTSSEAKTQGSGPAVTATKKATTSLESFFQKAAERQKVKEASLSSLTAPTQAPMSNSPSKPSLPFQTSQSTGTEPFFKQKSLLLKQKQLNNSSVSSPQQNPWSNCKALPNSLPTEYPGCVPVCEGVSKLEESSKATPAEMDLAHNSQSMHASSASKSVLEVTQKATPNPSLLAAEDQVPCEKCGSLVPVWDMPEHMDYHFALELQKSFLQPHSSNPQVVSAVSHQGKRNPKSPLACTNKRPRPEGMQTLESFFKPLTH
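Pol eta (10 nM) was preincubated with compounds for 15 min at room temperature, after which fluorescent replication substrate (50 nM final) was added to start the reaction. Fluorescence was read kinetically at 0 and 10 min.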
PGK inhibitor: inhibitors of T. brucei phosphoglycerate kinase | PGK/GAPDH coupled, Kinase-Glo luminescence, 60 min | Potency, µM (highest dose often 57.5 µM), hits mostly inhibitors | 380,000 tested, 0.043% active | AID 602233; further: nearly all actives have a fitted effect of over 60% in size
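Recombinant glycosomal PGK reaction used 1,3-bisphosphoglycerate generated in-well by GAPDH (100nM final) in 100mM TEA pH 7.6, 5mM MgCl2, 0.01% Tween-20. After 60 minutes at room temperature, ATP was read by Kinase-Glo Plus luminescence end-point.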
Hits are given with their value; i = inactive; ? = inconclusive; nt = no result shown. An excerpt weighted towards active compounds, which were near 2.4% of everything screened. The call rests on the fitted dose curve; in most records, active means well fitted curve in the direction sought with a large enough effect; inconclusive means small, poorly fitted or top-dose-only effect, or another doubt; inactive means no such curve, though single readings can be large; an effect the other way counts as inactive or inconclusive.

SMILES	POLI inh	FEN1 inh	POLK inh	POLB inh	POLH inh	PGK inhibitor
C#CCOCCOCCOCCNc1nc(N2CCN(C(=O)CCCCCCCCCCNC(=O)[C@@H](CCSC)n3cc(CCO)nn3)CC2)nc(N2CCN(C(=O)CCCCCCCCCCNC(=O)[C@H]([C@@H](C)CC)n3cc(CCCCCN)nn3)CC2)n1	?	79µM	i	nt	?	i
COc1ccc(/C=C2/C(=O)N(c3ccccc3)N=C2C)cc1Br	1.3µM	?	i	i	?	i
Cc1ccc(-c2[nH]c3c(c2-c2c(-n4cccc4)n(C)c(=O)[nH]c2=O)c(=O)[nH]c(=O)n3C)cc1	i	i	i	i	?	i
CN(C)c1ccc(Cc2cc3c(O)ccc(O)c3cc(Cc3ccc(N(C)C)cc3)c2=O)cc1	3.2µM	40µM	7.9µM	nt	2.2µM	i
O=C(OC(C(=O)O)C(OC(=O)c1ccccc1)C(=O)NCc1ccccc1)c1ccccc1 (configuration not stated)	89µM	i	i	i	i	i
COc1cc2c(cc1OC)CN(Cc1nc3ccsc3c(=O)[nH]1)CC2	?	i	?	?	18µM	i
COc1ccc2nc3cccc(OC)c3nc2c1	i	?	i	40µM	?	i
OC(CN1C=CCc2ccccc21)c1ccc(Cl)cc1Cl (configuration not stated)	i	i	i	nt	nt	nt
C=CCNC(=O)Cc1ccc(S(=O)(=O)N2CCOCC2)s1	i	i	i	nt	i	i
O=C(N/N=C\C=C\c1ccc([N+](=O)[O-])o1)c1cccs1	5.01µM	i	79.4µM	31.6µM	50.1µM	?
Cc1ccc2nc(NCc3ccccc3)c(C=NCc3cccnc3)c(=O)n2c1	i	i	i	i	i	i
O=C(COc1ccc2ccccc2c1)NNC(=O)c1ccc([N+](=O)[O-])cc1	?	i	i	8.9µM	79µM	i
CCCCc1nc(NCCNC(=O)c2ccco2)c(C#N)c2c1CSC(C)(C)C2	?	i	?	i	89µM	i
NC1C(N)C(N)C1N (configuration not stated)	i	i	i	nt	nt	nt
N=c1c(C(=O)NCc2ccco2)cc2c(=O)n3ccccc3nc2n1CCc1ccccc1	?	i	i	32µM	?	i
COc1cc(O)c(CCO)c2c1C(=O)C[C@@H](C)O2	i	i	i	i	i	i
COc1ccccc1CNC(=O)C1CCN(S(=O)(=O)c2c(C)noc2/C=C/c2cccs2)CC1	89.1µM	89.1µM	?	i	i	i
COc1ccc(C(=O)NCCn2cc(SCc3cc(C)ccc3C)c3ccccc32)cc1	89.1µM	i	i	i	i	i
COc1cccc2cc(/C(C)=N/Nc3nc(-c4cc(C)ccc4C)cs3)c(=O)oc12	i	i	i	40µM	50µM	i
COc1ccc([N+](=O)[O-])cc1NC(=O)Nc1ccc(OC)c(OC)c1	i	i	i	20µM	i	i
COc1cccc(NC(=O)CN(C)C(=O)c2cc3c(s2)CCC(C)C3)c1 (configuration not stated)	i	i	i	nt	i	i
CC(C)NC(=O)c1sc(=S)n2c1[nH]c(=O)c1ccc(C(=O)NCCc3ccc(Cl)cc3)cc12	?	i	i	i	?	i
